Source: PubChem BioAssay (The Scripps Research Institute Molecular Screening Center)
This is a sample that favours compounds with a hit; in the whole collection about 1.3% have one here.
LYPLA1 inh – blocks human lysophospholipase 1, a PME1 counter-screen; O75608; recombinant LYPLA1, FP-Rh probe fluorescence polarization; inhibition, % at 5.9 µM; 0.16% of 320,000 active; AID 2174;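 active = inhibition above the mean of all tested compounds plus 3 SD, set per campaign, cut at about 14% in these data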;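 note: inhibitors block serine hydrolase probe labeling of LYPLA1 so polarization falls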
PREPL inh – inhibitors of human prolyl oligopeptidase-like enzyme PREPL | recombinant PREPL, fluorescence polarization activity-based probe | inhibition, % at 5.96 µM | 0.68% of 320,000 active
LYPLA2 inh – blocks human lysophospholipase 2, a PME1 counter-screen; O95372; 0.38% of 320,000 active; inhibition, % at 5.9 µM; recombinant LYPLA2, FP-Rh probe fluorescence polarization;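 active = inhibition above the screen-wide mean plus 3 SD, limit set per campaign, cut at about 26% in these data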
Fam108B counter – counter-screen for RBBP9 inhibitors: inhibitors of mouse Fam108B | recombinant Fam108B, FP-Rh probe fluorescence polarization | inhibition, % at 9.51 µM | 0.33% of 300,000 active;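 active = inhibition above the screen mean inhibition plus 3 SD, computed separately per campaign, cut at about 18% in these data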;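 note: inhibitors lower polarization as less probe binds the enzyme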
PME-1 primary – blocks human protein phosphatase methylesterase 1; recombinant PME-1, FP-Rh probe fluorescence polarization; 0.53% of 320,000 active; inhibition, % at 5.9 µM; AID 2130;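 active = inhibition above the campaign mean of all compounds plus 3 SD, cut at about 26% in these data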;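 note: competitive labeling of PME-1 active site by serine hydrolase directed probe; inhibitors block probe labeling so polarization falls and inhibition rises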
Target sequence (Q9Y570 whole entry, looked up): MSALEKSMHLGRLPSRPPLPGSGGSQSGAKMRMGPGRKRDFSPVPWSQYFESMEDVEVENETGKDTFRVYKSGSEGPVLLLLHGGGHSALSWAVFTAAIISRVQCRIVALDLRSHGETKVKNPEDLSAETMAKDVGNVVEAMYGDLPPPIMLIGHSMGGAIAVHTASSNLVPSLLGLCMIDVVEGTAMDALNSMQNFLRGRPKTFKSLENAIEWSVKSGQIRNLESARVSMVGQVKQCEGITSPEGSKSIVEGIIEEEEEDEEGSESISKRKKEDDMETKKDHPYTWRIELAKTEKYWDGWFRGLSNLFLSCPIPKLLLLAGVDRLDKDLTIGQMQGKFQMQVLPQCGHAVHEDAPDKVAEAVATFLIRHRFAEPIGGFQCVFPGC
PREPL inh cf – human PREPL inhibition, confirmation | inhibition, % at 5.96 µM | shares compounds with PREPL inh | 67% of 2,000 active | recombinant PREPL, fluorescence polarization activity probe | AID 2803
Hits are given with their value; 0 = inactive; - = no result shown; ! = not confirmed by another sample. Cut-off read from the data, not from the text of the source, unless noted: active = inhibition above about 43%; inactive = the rest.

SMILES	LYPLA1 inh	PREPL inh	LYPLA2 inh	Fam108B counter	PME-1 primary	PREPL inh cf
COc1cc(/C=C(/C#N)C(=O)Nc2ccccc2)ccc1OCc1ccc(C(=O)O)cc1	0	0	0	0	0	-
COc1ccc(OC)c2c1C(=O)C(Cl)=C(Cl)C2=O	0	0	0	0	0	-
O=C(C1CCN(c2ncnc3c2nc2n3CCCCC2)CC1)N1CCN(c2ccccc2F)CC1	0	44	0	0	0	0
CN(C)CCCN1c2ccccc2Sc2ccc(Cl)cc21	0	45!	0	0	0	45
CN(C)S(=O)(=O)c1cccc(-c2nnc3n2CCCCC3)c1	0	0	0	0	0	-
CC(C)c1nnc(NC(=O)CCC(=O)N2CCN(c3ccc(Cl)cc3)CC2)s1	0	43	0	0	0	0
CN(C)S(=O)(=O)c1ccc(-c2csc(N/N=C/c3ccco3)n2)cc1	0	0	0	0	0	-
Cc1ccc(Nc2nc(-c3c(C)nc4ncccn34)cs2)cc1	0	51	0	0	0	45
O=C(NCCCn1ccnc1)C1CCN(S(=O)(=O)c2cc([N+](=O)[O-])ccc2Cl)CC1	-	47.5	-	-	-	0
CC1=NN(c2ccc(C(=O)O)cc2)C(=O)/C1=C\c1ccc(OC(=O)c2cccs2)cc1	0	45	0	0	0	62
Clc1cccc(-c2ccc(C3Nc4cccc5cccc(c45)N3)o2)c1	-	49.0	-	-	-	60.9
CN(C)S(=O)(=O)c1cccc(NC(=S)NC(=O)C2CCCCC2)c1	0	0	0	0	0	-
N#CC1=C(Nc2ccccc2)SC=C(c2ccc(F)cc2)N=C1N1CCOCC1	0	51.7	0	0	0	0
CC(=O)NC12CC3CC(C1)CC(C(=O)N1CCN(c4ncccn4)CC1)(C3)C2	0	0	0	0	0	-
C#CCOCCOCCOCCNc1nc(N2CCN(C(=O)[C@H](Cc3ccc(O)cc3)n3cc([C@@H](N)C(C)CC)nn3)CC2)nc(N2CCN(C(=O)[C@H](Cc3cc4ccccc4[nH]3)n3cc([C@@H](N)CC(C)C)nn3)CC2)n1 (some centres undefined)	0	56	0	0	0	48
Cc1ccc(-c2csc(=Nc3cccnc3)n2CCCN2CCCC2=O)cc1C	0	49.3	0	0	0	54.1
COc1cc2c3c(c1)C(C)=CC(C)(C)N3C(=O)C2=O	0	0	0	0	0	-
Cc1nc(C(=O)NCc2ccccc2)sc1C1(C)CC(c2cccc([N+](=O)[O-])c2)=NO1 (centres undefined)	0	0	0	0	0	-
CC(C)(C)OC(=O)N1CCCC(C(=O)Nc2ccc(C(=O)N3CCOCC3)cc2)C1 (centres undefined)	-	0	-	-	-	-
O=C(Nc1ccc(Cc2ccncc2)cc1)c1ccc(Cl)c([N+](=O)[O-])c1	0	0	0	0	0	-
O=S(=O)(NCc1cccc(C(F)(F)F)c1)NCc1ccccc1F	0	0	0	0	0	-
COc1cc(/C=C2\C(=N)N3N=C(S(C)(=O)=O)SC3=NC2=O)ccc1OC(=O)c1cccs1	0	76	0	0	0	88
COc1ccc(N(CC(=O)NC2CCCC2)C(=O)Cn2nnc(-c3ccc(OC)c(OC)c3)n2)c(OC)c1	0	0	0	0	0	-
O=C(CCn1ccc2ccccc21)Nc1ccc(N2CCOCC2)cc1	0	45	0	0	0	0
